# Bioassay records: PubChem, National Center for Advancing Translational Sciences (NCATS)
# HCV inh: HCV inhibition | Huh7.5.1 HCVcc-Cre infection, luciferase reporter, 44 h | Potency, µM (highest dose often 41.8 µM), for inactives: at the highest dose activity change, negative = inhibition, hits mostly inhibitors | hit rate 3.4% among 340,000 | AID 651820; also: potency is read from the fitted curve at half-maximal effect; % is scaled to controls: 0 for no effect and ±100 for the full control effect
#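 After 44 h co-culture of compound, cells and HCVcc-Cre (~0.5 moi), substrate is added for 15 min at room temperature and luciferase measured over 15 sec. Cells were seeded at 1,000/well and pre-cultured 4 h.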
# Shiga toxin inh: Shiga toxin inhibition; Vero cells, Shiga toxin protein synthesis inhibition reporter; inhibition, % at 38.7 µM; hit rate 9.2% among 290,000; in the data active = inhibition mostly above about 28%, no sharp cut-off; inactive = mostly below about 43%; also: 0% is about no effect
# Pf growth 48h: inhibits P. falciparum growth in the first generation, 48 h | P. falciparum luciferase growth in erythrocytes, 48 h | hit rate 5.9% among 310,000 | Potency, µM (titrated, usually from 28.7 µM), for the others: top-dose activity change, negative = inhibition, actives largely listed as inhibitors; also: potency is read from the fitted curve at half-maximal effect; % is scaled to controls: 0 for no effect and ±100 for the full control effect
#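 Growth was read as firefly luciferase luminescence after a 48 h, 37 C, 5% CO2 exposure of compounds to reporter-bearing P. falciparum cultures (0.1% parasitemia, 2% hematocrit final) in Albumax-supplemented RPMI 1640.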
# AMA1-RON2 inh: AMA1-RON2 (P. falciparum) interaction inhibition. AlphaScreen AMA1-biotinylated RON2 peptide binding. AID 720542. hit rate 0.2% among 360,000. Potency, µM (titrated, usually from 58.2 µM), inactives show at the top dose activity change, negative = inhibition, actives largely listed as inhibitors;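 also: potency is read from the fitted curve at half-maximal effect; 0% = vehicle wells and -100% = peptide control; nearly all actives have a fitted effect of over 45% in size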
#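 AMA1 (3D7) with his tag at 25 nM final met compounds first, then biotinylated RON2 peptide at 25 nM; detection used donor plus acceptor beads, 10 µg/mL apiece, read by AlphaScreen after 30 min at room temperature.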
# Pf growth 96h: P. falciparum growth inhibition at 96 hours; P. falciparum luciferase reporter growth, 96 h; Potency, µM (doses to about 28.7 µM), inactives show top-dose activity change, negative = inhibition, hits mostly inhibitors; hit rate 6.9% among 320,000; AID 504834; also: potency is read from the fitted curve at half-maximal effect; % is scaled to controls: 0 for no effect and ±100 for the full control effect
#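 Readout is luminescence from an integrated firefly luciferase in P. falciparum. Red cells, 2% hematocrit and 0.05% parasitemia final, were cultured with compound through two parasite generations (96 hours) at 37 C, 5% CO2.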
# Cycloheximide cs: counter-screen for Shiga toxin inhibitors: cycloheximide protein synthesis inhibition; hit rate 12% among 300,000; cell reporter, cycloheximide protein synthesis inhibition counterscreen; max response, %; in the data active = max response mostly above about 13%, no sharp cut-off; inactive = mostly below about 14%; also: read at 38.3 µM for the half of the compounds with a filed dose; 0% is about no effect
# * hit, by the source's call; ? = inconclusive; . = not tested or not shown; [ ] = remark or other dose. Rows were chosen to be rich in hits. Some 21% of all compounds tested hit in one or more screens of this group. Unless noted, calls follow the shape of the dose curve; as a rule, active = well fitted curve in the direction sought with a large enough effect; inconclusive = small, poorly fitted or top-dose-only effect, or another doubt; inactive = no such curve, though single readings can be large; an effect the other way counts as inactive or inconclusive.
SMILES,HCV inh,Shiga toxin inh,Pf growth 48h,AMA1-RON2 inh,Pf growth 96h,Cycloheximide cs
CC(C)(CC(=O)OCC(=O)Nc1ccccc1F)CC1=NS(=O)(=O)c2ccccc2N1,-14.5%,-2.8,?,13.4%,11.7µM*,-4.0
CCOc1ccc(NC(=O)c2cccc(NC(=O)c3ccccc3)c2)cc1,?,53.1*,?,10.1%,?,17.2*
CC(/C=N/Nc1nc(C)cc(=O)[nH]1)=C\c1ccccc1,2.7%,59.8*,-8.2%,82.0%,30.6%,41.6*
O=C(Nc1cc(Cl)ccc1Cl)P(=O)(O)c1ccccc1,11.8%,.,.,-12.7%,.,.
Clc1cccc(Oc2cnc3ccccc3n2)c1,-1.5%,33.1,7.2%,23.3%,1.4%,22.3*
O=C(Nc1cc(Cl)cc(Cl)c1)c1cnn2cccnc12,7.1%,-28.4,32.1%,-2.7%,-27.0%,1.2
CCCN1Cc2cc(OC)ccc2-c2ccccc2S1(=O)=O,?,.,.,2.1%,.,.
Cc1ccc(Sc2ncccc2COC(=O)NC(C)C)cc1,-5.4%,117.6*,77.6%,14.0%,117.6%,36.6*
O=C(c1ccc(Cl)c(S(=O)(=O)N2CCCCC2)c1)N1CCCC(C(F)(F)F)C1 (stereo unspecified),-9.8%,.,?,-1.3%,?,.
COc1ccc(NC(=O)Nc2cc(NC(=O)Nc3ccc(OC)cc3)c(C)nc2C)cc1,-0.8%,8.8,2.7%,6.4%,36.6%,-1.8
CCOc1ccc(S(=O)(=O)NCCC(=O)NCC(c2ccc(F)cc2)N2CCOCC2)cc1 (stereo unspecified),0.8%,.,?,40.9%,23.9%,.
O=C(C1Cc2ccccc2CN1C(=O)c1ccccc1)N1CCN(c2ccccc2)CC1 (stereo unspecified),-1.4%,22.1,?,-1.3%,4.15µM*,-2.5
COc1ccccc1CCC(=O)N(Cc1ccccc1)c1c(N)n(Cc2ccccc2)c(=O)[nH]c1=O,1.12µM*,10.2,?,-12.6%,8.28µM*,9.9
CCNS(=O)(=O)c1ccc(CCC(=O)Nc2ccccc2)cc1,3.9%,-9.0,-30.2%[5.75 µM],-5.6%,35.0%,-1.7
CCSc1nsc(NC(=O)Nc2cccc(F)c2)n1,10µM*,.,5.86µM*,5.0%,64.8%,38.8*
O=C(N/N=C/c1cccc2ccccc12)c1cccc(F)c1,?,79.0*,?,-0.2%,0.0%,63.0*
Cc1ccc(S(=O)(=O)NCC(=O)OCC(=O)NCc2ccco2)cc1,-3.4%,.,.,-7.6%,.,.
CCOc1c(Cl)cc(/C=C/C(=O)N(CC)CC(=O)NCc2cccs2)cc1OC,-15.0%,.,?,18.8%,5.2%,.
O=P(O)(O)OP(=O)(O)OP(=O)(O)O,.,.,4.2%,.,7.1%,.
NC(=S)NNc1ccnc2cc(Cl)ccc12,-29.8%,-10.4,2.94µM*,-3.7%,?,-1.0
COC(=O)C(C)Oc1ccc(-c2nccc(-c3ccccn3)n2)cc1 (stereo unspecified),-9.0%,23.1,-9.0%,10.4%,113.3%,15.6*
CN1CCN(C(=O)CSc2nc3ccc(NC(=O)c4ccccc4F)cc3s2)CC1,?,24.1,?,-1.1%,?,14.3*
CN(c1ccccc1)S(=O)(=O)c1cccc(NC(=O)CCN2C(=O)C3CCCCC3C2=O)c1 (stereo unspecified),7.6%,2.1,-11.5%,4.4%,?,0.9
Cc1cc(C)nc(SCc2nnc(SCC(N)=O)o2)n1,11.0%,-7.9,36.7%,-11.2%,?,-1.5
COC(=O)CN(c1cc([N+](=O)[O-])ccc1OC)S(C)(=O)=O,17.0%,-4.4,-7.6%,-7.3%,14.7µM*,6.5
SMILES,HCV inh,Shiga toxin inh,Pf growth 48h,AMA1-RON2 inh,Pf growth 96h,Cycloheximide cs
CSc1ccc(CN(C)CC(=O)Nc2ccc(C)cc2Br)cc1,10.4%,12.7,13.8%,-6.7%,?,-3.1
COc1ccc(-c2cc(C)no2)cc1S(=O)(=O)NCCCN1CCCCCC1,-27.1%,-4.6,?,8.1%,21.0%,7.5
Cc1cccc(CCNC(=O)CNS(=O)(=O)c2ccc3nc(C)sc3c2)c1,-4.7%,-4.8,-14.4%,13.8%,?,-4.0
CC(=O)c1ccc(NC(=O)COC(=O)/C=C/c2cccs2)cc1,-22.3%,.,.,20.2%,.,.
COc1ccc(OC)c(-c2cc(C(=O)N/N=C(\C)c3cccnc3)c3ccccc3n2)c1,-11.3%,-8.2,1.47µM*,43.3%,-103.2%,1.1
COc1ccc(-c2cc(C(F)(F)F)nc(N3CCN(Cc4ccccc4)CC3)n2)cc1OC,-18.4%,-12.6,10.4µM*,-3.1%,69.0%,-2.4
CC1CCN(C2=C(NS(=O)(=O)c3ccc(Br)cc3)C(=O)c3ccccc3C2=O)CC1,4.7%,38.1*,?,12.6µM*,?,32.0*
O=C1C=C(c2cccc3c2Oc2ccccc2S3)C[C@@H](c2ccc(Cl)cc2)C1,-11.4%,.,?,-11.1%,?,.
COc1ccccc1NC(=O)CSc1nnc(-c2ccccn2)o1,?,29.3,158.9%,52.1%,19.4%,-2.1
CCOC(=O)c1cc(C(=O)Nc2ccc(C)c(F)c2)nn1C,?,61.9*,109.7%,-10.7%,248.1%,44.3*
O=C1CCCN=C(Nc2ccc(F)c(Cl)c2)S1,-2.6%,53.6*,8.5%,-19.5%,-9.4%,11.6
CCCNCc1cc(Br)ccc1OCC(=O)NCCc1ccccc1,?,-8.4,13.1µM*,-18.4%,11.7µM*,-5.6
COc1ccc(NC(=O)Cc2coc3cc(C)c(C(C)C)cc23)cc1S(=O)(=O)N1CCOCC1,7.08µM*,-7.1,?,2.3%,?,0.6
